Test results published in PubChem BioAssay (NCI).
The panel holds about 79,000 compounds, 15% with a hit somewhere; the sample as a whole holds those more often. The source made the active and inactive calls. No stated cut-off is given here; in the data, active means growth inhibition above about 70%; inactive means the rest.

Experiments:
[1] = NCI Yeast Anticancer Drug Screen. Data for the rad52 strain (AID 147);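 further: 0% = growth of vehicle-treated control cultures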; settings: S. cerevisiae rad52 mutant growth inhibition, stronger effect = higher value
Outline: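 Growth of repair-deficient yeast cells was compared between compound-treated and vehicle-treated cultures to give percent inhibition.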

[2] = NCI Yeast Anticancer Drug Screen. Data for the wt1 strain (AID 149);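 further: 0% = growth of vehicle-treated wt1 cultures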; settings: S. cerevisiae wt1 strain (SPY 50644) growth inhibition, stronger effect = higher value
Outline: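 Measured: growth of wt1 yeast under compound versus vehicle treatment, reported as inhibition.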

[3] = NCI Yeast Anticancer Drug Screen. Data for the rad50EPP+ strain (AID 151);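 further: 0% = growth of vehicle-treated control cultures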; settings: S. cerevisiae rad50 mutant strain, stronger effect = higher value
Outline: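 Measured: growth inhibition of rad50EPP+ yeast. Reference: vehicle-treated controls. Screen uses strains with defined genetic alterations in DNA damage repair or cell cycle control.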

[4] = NCI Yeast Anticancer Drug Screen. Data for the mgt1 strain (AID 153); settings: S. cerevisiae mgt1 mutant growth inhibition, stronger effect = higher value
Outline: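 Compounds were applied to mgt1 mutant yeast, and growth was then compared against vehicle-treated control cultures to give percent inhibition.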

[5] = NCI Yeast Anticancer Drug Screen. Data for the rad50 strain (AID 155);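 further: 0% = growth of vehicle-only cultures of the same strain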; settings: S. cerevisiae rad50 strain growth inhibition, stronger effect = higher value
Outline: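 Growth of the mutant yeast was measured after compound exposure and referenced to vehicle-treated cultures.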

[6] = NCI Yeast Anticancer Drug Screen. Data for the mec2-1 strain (AID 157); settings: S. cerevisiae mec2-1 strain, stronger effect = higher value
Outline: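 Compounds were applied to mec2-1 yeast cells. Their growth was then compared with that of vehicle-treated cultures to give growth inhibition.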

[7] = NCI Yeast Anticancer Drug Screen. Data for the rad14 strain (AID 159);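 further: 0% = growth of vehicle-treated control cultures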; settings: S. cerevisiae rad14 strain growth inhibition, stronger effect = higher value
Outline: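 Here, inhibition of yeast growth was measured after compound exposure, using a strain with a genetic defect in DNA damage repair and vehicle-treated cultures as the reference.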

[8] = NCI Yeast Anticancer Drug Screen. Data for the sgs1 mgt1 strain (AID 161);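 further: 0% = growth of cultures given vehicle only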; settings: S. cerevisiae sgs1 mgt1 strain, stronger effect = higher value
Outline: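 Compounds are added to genetically altered yeast, and growth is compared with cultures given vehicle alone to give percent inhibition.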

[9] = NCI Yeast Anticancer Drug Screen. Data for the CLN2oe strain (AID 163);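 further: 0% = growth of vehicle-only control cultures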; settings: S. cerevisiae CLN2oe strain, stronger effect = higher value
Outline: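 Cells of an engineered yeast line with disturbed cell-cycle regulation are treated with compound. Inhibition of growth is then calculated relative to the vehicle-treated reference.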

[10] = NCI Yeast Anticancer Drug Screen. Data for the cln2 rad14 strain (AID 165);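 further: 0% = growth equal to vehicle treated cultures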; settings: S. cerevisiae cln2 rad14 strain, stronger effect = higher value
Outline: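 Strain: cln2 rad14 yeast, altered in cell cycle control and DNA damage repair. Read-out: growth inhibition vs vehicle.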

[11] = NCI Yeast Anticancer Drug Screen. Data for the bub3 strain (AID 167); settings: S. cerevisiae bub3 mutant strain, stronger effect = higher value
Outline: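 Whole-cell yeast assay. The mutant strain was incubated with compounds, and growth inhibition was determined by comparison with vehicle-treated cells.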

[12] = NCI Yeast Anticancer Drug Screen. Data for the sgs1 strain (AID 173);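 further: 0% = growth of vehicle-only control cultures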; settings: S. cerevisiae sgs1 mutant, stronger effect = higher value
Outline: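 Strain with an altered DNA repair or cell cycle pathway exposed to compound. Growth then measured. Value = inhibition versus vehicle control.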

[13] = NCI Yeast Anticancer Drug Screen. Data for the mlh1 rad18 strain (AID 175); settings: S. cerevisiae mlh1 rad18 strain growth inhibition, stronger effect = higher value
Outline: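 A repair-deficient yeast strain is exposed to test compound, and growth is scored relative to vehicle-treated controls.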

[14] = NCI Yeast Anticancer Drug Screen. Data for the rad18 strain (AID 177); settings: S. cerevisiae rad18 mutant growth inhibition, stronger effect = higher value
Outline: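 DNA-repair-defective yeast; compound treatment; growth inhibition scored against vehicle.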

[15] = NCI Yeast Anticancer Drug Screen. Data for the wt2 strain (AID 169);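 further: 0% = growth of vehicle-treated yeast cultures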; settings: S. cerevisiae wt2 strain growth inhibition, stronger effect = higher value
Outline: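 Growth of compound-treated yeast is measured and expressed as inhibition relative to vehicle-only controls.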

[16] = NCI Yeast Anticancer Drug Screen. Data for the mlh1 strain (AID 171);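 further: 0% = growth of vehicle-treated control cultures of the same strain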; settings: S. cerevisiae mlh1 strain growth inhibition, stronger effect = higher value
Outline: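 Test agents were incubated with yeast bearing a defined DNA damage repair or cell cycle control alteration; values are growth inhibition normalised to vehicle-treated cultures.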

[17] = at 5.0 µM (retest, dose inferred, filed as 0.5)
[18] = at 50.0 µM (retest, dose inferred, filed as 5.0)

Measured: growth inhibition

NCc1c(O)ccc2ccccc12
active: [1]; at 100.0 µM 99% | [2]; at 33.0 µM 90% | [2]; at 100.0 µM 99% | [3]; at 100.0 µM 88% | [4]; at 33.0 µM 98% | [4]; at 100.0 µM 99% | [5]; at 33.0 µM 92% | [5]; [18] 83% | [5]; at 50.0 µM 89.2% | [5]; at 100.0 µM 98% | [6]; at 100.0 µM 99% | [7]; at 33.0 µM 99% | [7]; at 100.0 µM 99% | [8]; [18] 74% | [8]; at 50.0 µM 85.9% | [9]; at 100.0 µM 98% | [11]; at 33.0 µM 79% | [11]; at 50.0 µM 93.7% | [11]; at 100.0 µM 98% | [12]; at 33.0 µM 99% | [12]; at 100.0 µM 99% | [13]; [18] 83% | [13]; at 50.0 µM 94% | [14]; at 33.0 µM 87% | [14]; at 100.0 µM 99%
inactive: [1]; at 1.2 µM -17% | [1]; at 3.7 µM -11% | [1]; at 11.0 µM -1% | [1]; at 33.0 µM 64% | [2]; at 1.2 µM 8% | [2]; at 3.7 µM 11% | [2]; at 11.0 µM 27% | [3]; at 1.2 µM -5% | [3]; at 3.7 µM -18% | [3]; at 11.0 µM 10% | [3]; at 33.0 µM 52% | [4]; at 1.2 µM -2% | [4]; at 3.7 µM -7% | [4]; at 11.0 µM 3% | [5]; at 1.2 µM -11% | [5]; at 3.7 µM -10% | [5]; [17] -150% | [5]; at 11.0 µM 2% | [6]; at 1.2 µM -3% | [6]; at 3.7 µM -1% | [6]; [17] -46% | [6]; at 11.0 µM 4% | [6]; at 33.0 µM 25% | [6]; [18] -15% | [6]; at 50.0 µM 47.5% | [7]; at 1.2 µM -3% | [7]; at 3.7 µM 5% | [7]; at 11.0 µM 49% | [8]; [17] -60% | [9]; at 1.2 µM -6% | [9]; at 3.7 µM -4% | [9]; at 11.0 µM -1% | [9]; at 33.0 µM 18% | [10]; [17] -53% | [10]; [18] -25% | [10]; at 50.0 µM 17.2% | [11]; at 1.2 µM -7% | [11]; at 3.7 µM -4% | [11]; [17] -71% | [11]; at 11.0 µM 0% | [11]; [18] 60% | [12]; at 1.2 µM -10% | [12]; at 3.7 µM -5% | [12]; at 11.0 µM 37% | [13]; [17] -138% | [14]; at 1.2 µM -6% | [14]; at 3.7 µM -6% | [14]; at 11.0 µM 7%

CC(=O)C1(O)Cc2c(O)c3c(c(O)c2C(OC2CC(N)C(O)C(C)O2)C1)C(=O)c1ccccc1C3=O (stereo not given)
active: [1]; at 1.2 µM 82% | [1]; at 3.7 µM 92% | [1]; at 11.0 µM 95% | [1]; at 33.0 µM 96% | [1]; at 100.0 µM 97% | [2]; at 11.0 µM 88% | [2]; at 33.0 µM 96% | [2]; at 100.0 µM 98% | [3]; at 3.7 µM 92% | [3]; at 11.0 µM 97% | [3]; at 33.0 µM 98% | [3]; at 100.0 µM 98% | [4]; at 11.0 µM 92% | [4]; at 33.0 µM 97% | [4]; at 100.0 µM 98% | [5]; at 1.2 µM 86% | [5]; at 3.7 µM 92% | [5]; at 11.0 µM 94% | [5]; at 33.0 µM 97% | [5]; [18] 85% | [5]; at 50.0 µM 89.4% | [5]; at 100.0 µM 98% | [6]; at 11.0 µM 90% | [6]; at 33.0 µM 95% | [6]; at 50.0 µM 92.9% | [6]; at 100.0 µM 98% | [7]; at 11.0 µM 89% | [7]; at 33.0 µM 96% | [7]; at 100.0 µM 97% | [8]; at 50.0 µM 91% | [9]; at 11.0 µM 93% | [9]; at 33.0 µM 98% | [9]; at 100.0 µM 99% | [10]; at 50.0 µM 87.9% | [11]; at 11.0 µM 91% | [11]; at 33.0 µM 97% | [11]; at 50.0 µM 90.2% | [11]; at 100.0 µM 98% | [15]; at 11.0 µM 93% | [15]; at 33.0 µM 98% | [15]; at 100.0 µM 99% | [16]; at 11.0 µM 90% | [16]; at 33.0 µM 96% | [16]; at 100.0 µM 98% | [12]; at 11.0 µM 93% | [12]; at 33.0 µM 97% | [12]; at 100.0 µM 98% | [14]; at 11.0 µM 94% | [14]; at 33.0 µM 96% | [14]; at 100.0 µM 98%
inactive: [2]; at 1.2 µM 25% | [2]; at 3.7 µM 31% | [3]; at 1.2 µM 55% | [4]; at 1.2 µM 4% | [4]; at 3.7 µM 45% | [5]; [17] 24% | [6]; at 1.2 µM 15% | [6]; at 3.7 µM 50% | [6]; [17] -32% | [6]; [18] 47% | [7]; at 1.2 µM -4% | [7]; at 3.7 µM 33% | [8]; [17] -25% | [8]; [18] 65% | [9]; at 1.2 µM -1% | [9]; at 3.7 µM 46% | [10]; [17] -15% | [10]; [18] 41% | [11]; at 1.2 µM -7% | [11]; at 3.7 µM 8% | [11]; [17] -42% | [11]; [18] 16% | [15]; at 1.2 µM 2% | [15]; at 3.7 µM 27% | [16]; at 1.2 µM 1% | [16]; at 3.7 µM 22% | [12]; at 1.2 µM -14% | [12]; at 3.7 µM 60% | [13]; [17] -33% | [13]; [18] 54% | [14]; at 1.2 µM 1% | [14]; at 3.7 µM 60%
